Hits are enriched below; roughly 2.8% of the tested compounds scored in any of these assays.
IP6K1 inh: blocks human inositol hexakisphosphate kinase 1. hit rate 0.81% among 140,000. Q92551. IP6K1 kinase, ADP-Glo luminescence, 2 h; active compounds read low. activity change, % (series mostly up to about 58 µM); in the data active = activity change below about -25%; note: % is set by controls: 0 for no effect and ±100 for the full control effect
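ADP-Glo luminescence measures ADP made by human IP6K1 during a 2 h RT reaction with ATP/IP6 (mix at 1.3 mM/130 uM); top library doses 57.5 and 19.1 uM final.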
HEK293 viab: counter-screen for SNCA expression inhibitors: cell viability; HEK-293-SNCA-luc viability, GF-AFC fluorescence, 24 h; Potency, µM (titrated, usually from 57.1 µM), without a hit: at the highest dose activity change, negative = cytotoxicity, hits mostly cytotoxic; hit rate 0.12% among 150,000; AID 1671193;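 note: potency is the fitted concentration of half-maximal effect; 0% = DMSO-treated cells and -100% = medium-only wells without cells; nearly all actives have a fitted effect of over 30% in size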
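Cytotoxicity counterscreen: after 24 h compound treatment of genome-edited SNCA-luciferase HEK-293 cells, live-cell protease substrate GF-AFC read by fluorescence after 30 min; activity scaled between DMSO (0%) and medium-only (-100%), curves Hill-fitted.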
SNCA expr inhib: reduces expression of the alpha-synuclein gene; HEK-293 SNCA-luciferase knock-in, luminescence, 24 h; Potency, µM (titrated, usually from 57.2 µM), without a hit: at the highest dose activity change, negative = inhibition, actives largely listed as inhibitors; hit rate 0.17% among 140,000;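 note: potency is the fitted concentration of half-maximal effect; plate controls were DMSO cells for no effect and cell-free wells for full effect; nearly all actives have a fitted effect of over 45% in size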
KDM5B inh: inhibitors of human KDM5B histone demethylase. hit rate 2.6% among 220,000. Q9UGL1. AID 1347165. KDM5B demethylase, FDH-coupled NADH fluorescence (FDH is formaldehyde dehydrogenase). Potency, µM (doses to about 57.7 µM), hits mostly inhibitors; note: potency is the fitted concentration of half-maximal effect; 0% is about no effect; nearly all actives have a fitted effect of over 70% in size
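Compound dilutions met 200 nM (final) KDM5BΔAP for 10 min at room temperature before substrate addition. The substrate mix held 12.5 µM H3K4me3 with cofactors 25 µM α-ketoglutarate and 50 µM Fe²⁺. NADH signal gain over 30 min defined activity.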
The depositor's hits bear a star; i = inactive; ? = inconclusive; · = no result given; [ ] = remark or other dose. Unless noted, calls come from the whole dose curve; as a rule, active = well fitted curve in the direction sought with a large enough effect; inconclusive = small, poorly fitted or top-dose-only effect, or another doubt; inactive = no such curve, though single readings can be large; an effect the other way counts as inactive or inconclusive.

SMILES	IP6K1 inh	HEK293 viab	SNCA expr inhib	KDM5B inh
COc1ccccc1N1CCCc2ncc(C(=O)Nc3cccnc3)cc21	1.3	8.7%[87.6 µM]	-22.0%[87.6 µM]	i
CNC(=O)c1cc(C2CC2)nc2c1c(C1CCN(C(=O)c3ccc4c(c3)OCO4)CC1)nn2C	-10.0	·	·	·
NC(=O)c1cc(Cl)ccc1OCc1ccc(OC(F)(F)F)cc1	·	·	·	i
CN(C)C(=O)c1nc(-c2ccccc2)c2ccccn12	21.2	4.6%[87.6 µM]	36.0%[87.6 µM]	i
c1cncc(CN2CCC(C3CCN(Cc4ccc[nH]4)C3)CC2)c1 (configuration not stated)	-7.2	-3.1%	0.2%	14.1µM*
CSCC[C@@H]1NC(=O)c2cc(NC(=O)c3ccc4ccn(C)c4c3)ccc2NC1=O	-14.2	1.2%	-6.0%	25.1µM*
COc1ccc(NC(=O)c2ccc3c(c2)NC(C)(COc2ccccc2)CO3)cc1OC (configuration not stated)	7.2	-19.1%[87.6 µM]	-19.8%[87.6 µM]	31.6µM*
CCOc1ccc(C2Cn3nnc(-c4nc(-c5cccc(Cl)c5)no4)c3CO2)cc1 (configuration not stated)	-1.5	-8.0%	-9.0%	i
Cc1cnc(NC(=O)c2ccc3c(c2)OCCN(CCC(F)(F)F)C3)s1	-4.0	-11.3%[87.6 µM]	71.0%[87.6 µM]	i
COc1ccc2[nH]c3c(c2c1)CCNC31CCN(C2CCCC2)CC1	13.7	2.3%[12.5 µM]	?	22.4µM*
CN(C)CCOCC1(C)COc2ccc(C(=O)Nc3cccc(Cl)c3)cc2N1 (configuration not stated)	1.4	-2.9%[87.6 µM]	157.8%[87.6 µM]	35.5µM*
OCc1ccc(-c2ccc3nnc(-c4ccccn4)n3n2)cc1	-11.7	7.4%[87.6 µM]	5.8%[87.6 µM]	31.6µM*
OCc1ccc(CN2CCC[C@H]2c2nc(-c3ccc(N4CCOCC4)nc3)no2)o1	1.7	-0.7%[87.6 µM]	-2.4%[87.6 µM]	?
O=C(c1cccs1)N1CC[C@@H]2COCCN(Cc3cccnc3)[C@@H]2C1	12.8	-12.6%	0.5%	i
COc1cc(CNC(=O)c2cc(-c3cccc(N(C)C)c3)cc3ncn(C)c23)ccn1	-0.3	-23.2%[87.6 µM]	74.5%[87.6 µM]	i
O=C(O)c1ccc(Cc2ccccc2)o1	·	·	·	i
COc1cc(F)ccc1-c1cc2c(ccn2CC2CCN(C)CC2)c(N2CCOCC2)n1	10.9	-12.3%[87.6 µM]	-18.3%[87.6 µM]	?
Cc1cnc(C2CC2)n1C1CCCN(C(=O)C2CCC2)C1 (configuration not stated)	-4.4	8.6%	27.5%	i
NCCCN1C(=O)CC[C@H]2CN(C(=O)c3coc4ccccc34)CC[C@H]21	-8.3	3.2%	-12.1%	i
O=C(Nc1cccc(F)c1)C1(CCO)CCN(c2ncccn2)C1 (configuration not stated)	-4.9	-2.1%	9.9%	28.2µM*
O=C(c1cc[nH]c(=O)c1)N1CC(F)(F)C[C@H]1c1nc(C2CC2)no1	-2.2	1.2%	15.0%	28.2µM*
Fc1ccc(-c2cc3c(cn2)CN(Cc2ccncc2)CCN3)cc1Cl	-0.2	-14.8%[87.6 µM]	?	35.5µM*
Cc1cccc(C)c1-c1nc(C(=O)N(C)C)n2ccccc12	30.4	-0.2%[87.6 µM]	-1.5%[87.6 µM]	39.8µM*
C=CCn1c(N2CCN(Cc3ccc(Cl)cc3)CC2)nc2c1c(=O)[nH]c(=O)n2C	·	·	·	i
Cc1ccc2c(C(=O)NCc3cc(F)cc(F)c3)cc(NC(=O)C(C)C)cc2n1	18.1	2.2%	-5.6%	22.4µM*
SMILES	IP6K1 inh	HEK293 viab	SNCA expr inhib	KDM5B inh
COc1ccc(CNC(=O)CC2CCCN(c3cnn(CC4CC4)c(=O)c3)C2)cc1 (configuration not stated)	10.1	-12.0%	-19.5%	i
O=S(=O)(Nc1nc2ccccc2nc1Nc1ccccc1)c1ccc(Cl)s1	·	·	·	i
CCCCNC(=O)c1cccc(NC(=O)c2ccncc2)c1	·	·	·	i
CN1C(=O)c2cccn2CC1CNC(=O)C1(S(=O)(=O)c2ccc(Cl)cc2)CC1 (configuration not stated)	-1.2	-4.7%	-7.5%	i
CC(=O)c1c(C)[nH]c(C(=O)C(C)n2cnc3c2c(=O)n(C)c(=O)n3C)c1C (configuration not stated)	·	·	·	i
Cn1cc(C(=O)N2CCC3(CC2)CN(c2ncccn2)CC3CO)cn1 (configuration not stated)	5.8	-4.7%	24.1%	25.1µM*
COc1cccc(NC(=O)c2ccnc(-c3nnc4ccc(N(C)C)nn34)c2)c1	-3.8	-13.2%[87.6 µM]	14.1%[87.6 µM]	?
COc1ccc(-c2nc(-c3c(C)noc3C)cc3c2cc(C)n3C)cn1	-20.7	0.7%[87.6 µM]	20.5%[87.6 µM]	35.5µM*
CN(C)CCOCC1(C)COc2ccc(C(=O)NCc3cccc(F)c3)cc2N1 (configuration not stated)	-8.6	7.9%[87.6 µM]	-7.7%[87.6 µM]	39.8µM*
CC(C)CCNC(=O)N1CCCC(Cn2c(C3CC3)nc3cccnc32)C1 (configuration not stated)	-3.8	-4.1%	29.6%	i
COc1ccccc1C(=O)NC1CCN(c2ccc3nnc(C4CC4)n3n2)C1 (configuration not stated)	10.1	·	·	·
O=C(N1CCCC1)C1(CCO)CCN(c2ncccn2)C1 (configuration not stated)	-7.0	-7.4%	-10.0%	28.2µM*
Cc1noc([C@@H]2CN(C(=O)c3c[nH]c4ccccc34)C[C@H]2CO)n1	-5.7	-22.6%	19.5%	i
O=C(c1ccc2c(c1)CC(=O)N2Cc1ccccc1)N1CCN(C2CCCCC2)CC1	-4.8	-1.1%	?	i
COc1ccc(-c2ccc3c(c2)C(=O)N2CC[C@H](NC(=O)COCC(=O)O)[C@H]2C(=O)N3)cc1	-2.1	4.4%	35.2%	20µM*
Cc1noc(C)c1-c1cc2c(cc(C)n2C)c(-c2cccc(O)c2)n1	-14.4	9.9%[87.6 µM]	38.8%[87.6 µM]	?
CCOc1ccc(-c2cc3c(=O)n(CCNC(=O)c4ccc(C)c(C)c4)ccn3n2)cc1	-5.9	2.5%	33.2%	17.8µM*
O=C(Cc1ccc(Cl)cc1)N1CCN(c2nnc3ccccn23)CC1	25.4	2.8%	-6.9%	25.1µM*
Cc1nn2c(c1-c1ccccc1Oc1ccccc1)N(Cc1ccccc1O)CCC2	15.2	?	2µM*	28.2µM*
Cc1noc(-c2ccc(OC(F)(F)F)cc2)c1C(=O)NCCC(c1ccccc1)c1ccccc1	0.3	18.2%	27.4%	?
Cn1ccnc1CN1C[C@@H]2C[C@H]1C(=O)N(CC1CC1)c1ccccc1O2	16.7	-2.7%[87.6 µM]	?	i
CCC1CCCCN1Cc1nc2c(c(=O)n(C)c(=O)n2C)n1CC(N)=O (configuration not stated)	·	·	·	i
Cc1ccc(C(=O)N2CCC3(C2)NC(=O)c2ccccc2O3)cc1 (configuration not stated)	-2.0	0.5%[87.6 µM]	83.4%[87.6 µM]	i
CN1CCNc2cc(-c3ccc(N4CCOCC4)cc3)ncc2C1	-12.7	-11.9%[87.6 µM]	31.8%[87.6 µM]	28.2µM*
COCCNc1nc(NCc2ccccc2OC)c2cnn(C)c2n1	-10.0	5.4%	6.8%	?
SMILES	IP6K1 inh	HEK293 viab	SNCA expr inhib	KDM5B inh
Cc1ccc(CN2CCc3nc(N4CCN(c5ncccn5)CC4)ncc3C2)cc1	-15.4	-10.4%	14.2%	?
NC(=O)[C@@H](Cc1ccccc1)NC(=O)[C@@H]1C[C@@H](NC(=O)c2cnccn2)CCN1C(=O)CSCC(=O)O	-9.6	5.1%	-20.0%	i
CCOC(=O)CSc1nc2sc3c(c2c(=O)n1-c1ccccc1)CC(C)(C)SC3	·	·	·	i
COc1ccc(NC(=O)c2cnc[nH]2)cc1	-3.1	-11.9%	14.1µM*	i
NS(=O)(=O)c1ccc(N/N=C/c2ccc(Cl)c([N+](=O)[O-])c2)c([N+](=O)[O-])c1	·	·	·	i
COc1ccc(OC2CCN(C(C)=O)CC2)c(C(=O)NCCc2c(C)n[nH]c2C)c1	-2.2	1.7%	-22.1%	28.2µM*
